Data on 18 compounds can be found in PubChem BioAssay.

Activity calls are given as the source filed them.

Test [1] in a line: optical density shifts of acrAB sulA E. coli – strain DRC41, OD650, 48 h, E. coli filamentation inducer project, primary screen (AID 1152).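 Also: E. coli MC1000 strain DRC41 lacking acrAB efflux pump and sulA.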 The conditions noted are these: higher = more signal, called active from +8 up or from −8 down.
Test [2] can be described thus: probe aLefty1 binding on compound microarray – biochemical, small-molecule microarray, 635/667 nm fluorescence, primary screen (AID 1153).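 Also: score merges spot fluorescence with signal-to-noise ratio from the scanned slide images.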 The conditions noted are these: higher = more signal.
Test [3] is described as follows: plasmodial surface anion channel blockers, osmotic lysis – cell-based, P. falciparum Indochina, OD700, 1 h, primary screen (AID 1154). The conditions noted are these: P. falciparum Indochina infected RBC osmotic lysis, higher = more signal, called active from +8 up or from −8 down.
Test [4] can be described thus: plasmodial surface anion channel blockers, osmotic lysis – cell-based, P. falciparum Indochina, OD700, 2 h, primary screen (AID 1155).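 Also: lysis reports solute entry through the parasite surface anion channel PSAC.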 The conditions noted are these: P. falciparum Indochina infected erythrocytes, higher = more signal, called active from +8 up or from −8 down.
Test [5] can be described thus: changes in parasitized red cell lysis, either direction – P. falciparum Indochina, OD700, 3 h, PSAC antagonist project, primary screen (AID 1156). The conditions noted are these: P. falciparum-infected erythrocytes, osmotic lysis, higher = more signal, called active from +8 up or from −8 down.
Test [6] is described as follows: plasmodial surface anion channel blockers, osmotic lysis – cell-based, P. falciparum Indochina, OD700, 18 h, primary screen (AID 1157). The conditions noted are these: P. falciparum Indochina infected erythrocytes, osmotic lysis OD700, 18 h; higher = more signal, called active from +8 up or from −8 down.
Test [7] is described as follows: S6 kinase pathway phospho-S6 level changes – cell-based, A549, cytoblot, luminescence, serum-stimulated, primary screen (AID 1158).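 Also: serum-stimulated A549 lung adenocarcinoma cells; signal is phosphorylated S6 detected by cytoblot immunostaining with HRP secondary.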 The conditions noted are these: 5 h, higher = more signal.
The target of test [8] is NADPH oxidase 2 (Homo sapiens) (UniProt P04839). The test is described as follows: compounds shifting NOX2 Amplex Red fluorescence – cell-based, HEK293-NOX2, PMA-stimulated, NOX inhibitor project, primary screen (AID 1159). Also: test concentration not given here. The conditions noted are these: 45 min, higher = more signal, called active from +8 up or from −8 down.
Chain of NADPH oxidase 2 (Homo sapiens) (P04839 whole entry, looked up): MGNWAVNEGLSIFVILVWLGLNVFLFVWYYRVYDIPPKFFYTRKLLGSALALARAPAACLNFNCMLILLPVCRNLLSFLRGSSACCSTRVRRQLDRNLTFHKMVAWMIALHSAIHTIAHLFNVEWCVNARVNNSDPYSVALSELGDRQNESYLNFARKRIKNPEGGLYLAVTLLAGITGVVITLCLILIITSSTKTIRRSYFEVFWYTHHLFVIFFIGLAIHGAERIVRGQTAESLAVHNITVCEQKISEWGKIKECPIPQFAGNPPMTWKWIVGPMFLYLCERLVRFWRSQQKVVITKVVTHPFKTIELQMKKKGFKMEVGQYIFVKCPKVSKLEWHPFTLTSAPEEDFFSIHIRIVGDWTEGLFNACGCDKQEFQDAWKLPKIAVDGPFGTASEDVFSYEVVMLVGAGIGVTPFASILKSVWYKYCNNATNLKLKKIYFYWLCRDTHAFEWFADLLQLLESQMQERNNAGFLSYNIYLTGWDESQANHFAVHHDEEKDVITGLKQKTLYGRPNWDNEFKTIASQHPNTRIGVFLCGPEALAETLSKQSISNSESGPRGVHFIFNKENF
Test [9] has as its target NADPH oxidase 4 (Homo sapiens) (UniProt Q9NPH5). Briefly: compounds shifting NOX4 Amplex Red fluorescence – cell-based, HEK293-NOX4, tetracycline-induced, NOX inhibitor project, primary screen (AID 1160). The conditions noted are these: HEK293-NOX4, Amplex Red H2O2 fluorescence, 45 min; higher = more signal, called active from +8 up or from −8 down.
Test [10] has as its target NADPH oxidase 5 (Homo sapiens) (UniProt Q96PH1). Briefly: compounds shifting NOX5 Amplex Red fluorescence – cell-based, HEK293-NOX5, NOX inhibitor project, primary screen (AID 1161). The conditions noted are these: HEK293-NOX5, ionomycin, 45 min, higher = more signal.

Chain of NADPH oxidase 5 (Homo sapiens) (Q96PH1 whole entry, looked up): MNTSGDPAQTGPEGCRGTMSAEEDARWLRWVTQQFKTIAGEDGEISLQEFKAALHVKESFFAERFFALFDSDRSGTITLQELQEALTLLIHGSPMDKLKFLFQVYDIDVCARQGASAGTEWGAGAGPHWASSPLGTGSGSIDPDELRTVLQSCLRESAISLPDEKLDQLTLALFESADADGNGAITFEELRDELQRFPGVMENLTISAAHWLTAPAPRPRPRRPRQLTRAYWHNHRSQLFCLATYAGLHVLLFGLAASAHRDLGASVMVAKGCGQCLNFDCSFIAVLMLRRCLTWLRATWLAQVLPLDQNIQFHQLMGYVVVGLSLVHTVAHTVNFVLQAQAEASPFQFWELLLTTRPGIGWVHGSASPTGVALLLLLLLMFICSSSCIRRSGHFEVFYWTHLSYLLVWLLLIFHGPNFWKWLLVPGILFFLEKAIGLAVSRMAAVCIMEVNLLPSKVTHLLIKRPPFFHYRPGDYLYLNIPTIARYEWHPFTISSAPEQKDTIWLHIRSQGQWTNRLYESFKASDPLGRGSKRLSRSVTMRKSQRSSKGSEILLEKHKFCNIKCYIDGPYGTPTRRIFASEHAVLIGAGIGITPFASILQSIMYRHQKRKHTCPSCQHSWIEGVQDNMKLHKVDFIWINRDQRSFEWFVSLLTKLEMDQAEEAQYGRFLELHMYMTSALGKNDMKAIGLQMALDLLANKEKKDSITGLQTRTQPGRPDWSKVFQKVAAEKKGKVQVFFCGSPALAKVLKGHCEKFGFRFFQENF
Chain of NADPH oxidase 4 (Homo sapiens) (Q9NPH5 whole entry, looked up): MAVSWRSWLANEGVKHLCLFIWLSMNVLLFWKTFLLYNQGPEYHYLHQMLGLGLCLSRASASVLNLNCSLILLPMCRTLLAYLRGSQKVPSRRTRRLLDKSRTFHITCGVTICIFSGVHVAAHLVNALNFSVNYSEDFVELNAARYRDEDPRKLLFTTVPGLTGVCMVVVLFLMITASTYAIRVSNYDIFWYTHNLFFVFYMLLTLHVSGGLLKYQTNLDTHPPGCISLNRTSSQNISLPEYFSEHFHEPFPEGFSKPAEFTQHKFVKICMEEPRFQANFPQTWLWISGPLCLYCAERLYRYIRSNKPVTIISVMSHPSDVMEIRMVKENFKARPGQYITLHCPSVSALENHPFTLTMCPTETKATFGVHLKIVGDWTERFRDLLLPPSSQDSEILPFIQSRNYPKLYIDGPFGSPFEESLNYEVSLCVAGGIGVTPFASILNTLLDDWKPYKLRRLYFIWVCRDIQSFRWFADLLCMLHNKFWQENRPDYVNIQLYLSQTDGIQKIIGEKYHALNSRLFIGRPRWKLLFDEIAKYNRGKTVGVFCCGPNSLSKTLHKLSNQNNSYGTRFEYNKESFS

As for `C=CC[C@@]1(C(=O)N2CCOCC2)N=C(c2ccc(OCCCO)cc2)O[C@@H]1c1ccccc1CN=[N+]=[N-]`, the z-score in [1] is -0.124 (inactive); in [3], 21.5 (active); in test [4] it was 4.83 (inactive); in test [5], 1.61 (inactive); in test [6], 0.986 (inactive); in test [7], 0.36. Besides, the z-score is -0.305 (inactive) in [8], 0.645 (inactive) in [9] and -1.07 in test [10]. For the same compound, the composite z-score in test [2] was 0.789.
As for `COc1ccccc1CN1C(=O)c2ccccc2[C@](Cc2ccccc2I)(C(=O)NCC(F)(F)F)[C@@H]1c1ccc(CO)cc1`, the z-score is -0.566 (inactive) in test [1]; 5.37 (inactive) in test [3]; 0.82 (inactive) in test [4]; 2.38 (inactive) in [5]; 0.401 (inactive) in test [6]; -0.317 in [7]. Also, the z-score in test [8] was 1.71 (inactive); in test [9] it was -1.73 (inactive); in [10], -1.05. Moreover, the composite z-score in test [2] was found to be 0.126.
Consider `COc1ccc(CCNC(=O)[C@@H]2c3ccccc3C(=O)N(Cc3cc(C(F)(F)F)cc(C(F)(F)F)c3)[C@H]2c2ccc(CO)cc2)cc1`, for which the z-score in test [1] was 0.0073 (inactive); in [3], 4.55 (inactive); in [4], 0.383 (inactive); in [5], 0.767 (inactive); in test [6] it was 0.233 (inactive); in [7] it was 0.154. Further, the z-score in test [8] was -1.75 (inactive); in [9], 0.194 (inactive); in test [10], -0.077. This compound returned a composite z-score in test [2] of 0.108.
For the compound `CCCNC(=O)[C@@H]1c2ccccc2C(=O)N(C(C)C)[C@H]1c1ccc(CO)cc1`, the z-score in test [1] was 0.737 (inactive); in test [3], 1.67 (inactive); in [4], -0.1 (inactive); in [5], 0.21 (inactive); in [6], -0.21 (inactive); in test [7], -0.0878. The z-score was 0.162 (inactive) in test [8], 0.514 (inactive) in test [9] and -0.0547 in test [10]. Moreover, the composite z-score in [2] stood at 0.202.
As for `CCC(CC)C(O)C1C=CC2C(=O)N(c3ccccc3)C(=O)C2N1Nc1ccc(C(C)C)cc1` (stereo not given), the z-score in test [1] was -0.636 (inactive); in test [3] it was 1.46 (inactive); in [4], 1.19 (inactive); in test [5] it was 0.741 (inactive); in test [6], 0.801 (inactive); in test [7], -0.463. In addition, the results for the z-score in test [8], in [9] and in test [10] were -0.743 (inactive), -4.43 (inactive) and -3.75, respectively. In test [2], this compound returned a composite z-score of 0.501.
For the compound `CC(C)C(CO)N1C(=O)[C@@H]2C3C(=O)OCCC/C=C\[C@H]3OC23C=CCN(C(C)(C)C)C(=O)[C@@H]13` (stereo not given in full), the z-score in test [1] was -0.69 (inactive); in test [3] it was 0.502 (inactive); in test [4], 0.488 (inactive); in test [5] it was 0.441 (inactive); in test [6], 0.478 (inactive); in [7] it was -0.668. For the same compound, the z-score is 1.57 (inactive) in [8], 0.339 (inactive) in [9] and 2.34 in test [10]. Also, the composite z-score in test [2] is -0.142.
As to `[N-]=[N+]=NCc1ccccc1[C@@H]1OC(c2ccc(OCCCO)cc2)=N[C@]1(CCS(=O)(=O)c1ccccc1)C(=O)NCC(O)CO` (stereo not given in full), the z-score in [1] was 0.766 (inactive); in [3], 24.8 (active); in test [4], 8.05 (active); in test [5], 0.619 (inactive); in [6] it was 0.158 (inactive); in test [7], 2.02. The z-score is 0.861 (inactive) in [8], 1.78 (inactive) in [9] and 2.57 in [10]. The compound further showed a composite z-score in test [2] of 0.546.
With `O=C1O[C@@H](c2ccccc2)[C@@H](c2ccccc2)N2[C@@H](c3ccc(OCCO)cc3)[C@]3(C(=O)Nc4ccccc43)[C@@H](C(=O)O)[C@H]12`, the z-score in test [1] was 0.635 (inactive); in [3] it was 7.13 (inactive); in test [4], -1.02 (inactive); in [5], -0.202 (inactive); in test [6], -1.62 (inactive); in test [7], 1.52. In addition, the z-score is 0.262 (inactive) in test [8], -0.444 (inactive) in test [9] and -0.985 in test [10]. The compound further yielded a composite z-score in [2] of 1.46.
As to `CN1C(=O)C2C=CC(C(O)COCc3ccccc3)N(N(c3ccccc3)c3ccccc3)C2C1=O` (stereo not given), the z-score in test [1] is -0.339 (inactive); in test [3] it was 3.65 (inactive); in test [4] it was 1.49 (inactive); in test [5], 0.361 (inactive); in test [6] it was 1.07 (inactive); in test [7], -0.849. For the same compound, the z-score was 1.58 (inactive) in test [8], -4.42 (inactive) in test [9] and 0.262 in test [10]. This compound yielded a composite z-score in test [2] of 0.479.
Regarding `C=CCC(OC(C)=O)[C@@H]1[C@@H](N(Cc2cc3ccccc3o2)C(=O)c2ccc(-c3ccccc3)cc2)c2cc(OCCCO)ccc2N1C(=O)c1ccc2ccccc2c1` (stereo not given in full), the z-score was -0.966 (inactive) in test [1]; 0.923 (inactive) in test [3]; 0.354 (inactive) in [4]; 0.216 (inactive) in [5]; 0.161 (inactive) in test [6]; -0.109 in test [7]. Moreover, the values for the z-score in test [8], in [9] and in test [10] were -1.08 (inactive), -0.72 (inactive) and 0.869, respectively. In test [2], the composite z-score was found to be 0.187.
Regarding `COCCOC(=O)N1C(=O)[C@@]2(c3cc(C#CC4=CCCCC4)ccc31)[C@H](c1ccccc1OCCO)N1[C@H](c3ccccc3)[C@H](c3ccccc3)OC(=O)[C@H]1[C@@H]2C(=O)Nc1nc2ccccc2s1`, the z-score in test [1] was -0.541 (inactive); in test [3], 3.53 (inactive); in test [4], 1.72 (inactive); in test [5] it was -0.507 (inactive); in test [6], 1.54 (inactive); in [7], -0.168. In addition, the z-score is 1.59 (inactive) in test [8], 0.571 (inactive) in test [9] and 1.41 in test [10]. This compound also had a composite z-score in [2] of 0.287.
On to `C=C(C)C1CCC(C(O)C2C=CC3C(=O)N(C)C(=O)C3N2N2CCCCC2)CC1` (stereo not given), for which the z-score is -1.09 (inactive) in test [1]; 1.23 (inactive) in test [3]; 0.737 (inactive) in test [4]; 0.302 (inactive) in [5]; 1.37 (inactive) in [6]; -1.41 in test [7]. Besides, the results for the z-score in [8], in test [9] and in test [10] were -0.128 (inactive), 0.773 (inactive) and 0.0159, respectively. In addition, the composite z-score in [2] turned out to be 0.336.
As to `COCCOC(=O)N1C(=O)[C@@]2(c3cc(C#CCCO)ccc31)[C@H](c1ccccc1OCCO)N1[C@H](c3ccccc3)[C@H](c3ccccc3)OC(=O)[C@H]1[C@@H]2C(=O)Nc1nc2ccccc2s1`, the z-score is -0.395 (inactive) in test [1]; 13.1 (active) in test [3]; 3.36 (inactive) in test [4]; 0.621 (inactive) in test [5]; 1.66 (inactive) in test [6]; -0.202 in test [7]. Moreover, the z-score is 1.18 (inactive) in test [8], 0.781 (inactive) in test [9] and 1.53 in [10]. This compound came in with a composite z-score in test [2] of 0.241.
In the case of `CCOC(=O)c1ccc(NC(=O)O[C@H]2[C@H](OC(=O)Nc3ccc4c(c3)OCO4)[C@@H](OC(=O)Nc3ccc4c(c3)OCO4)[C@@H](OC)O[C@@H]2CO)cc1`, the z-score in test [1] was 0.113 (inactive); in test [3] it was 10.4 (active); in test [4], 1.31 (inactive); in test [5], 0.843 (inactive); in test [6], 0.593 (inactive); in test [7], 0.0796. Moreover, the z-score in test [8] was -3.35 (inactive); in test [9], -0.689 (inactive); in test [10] it was -1.77. In test [2], this compound returned a composite z-score of 0.325.
Consider `C=CCC(OC(C)=O)[C@@H]1[C@@H](N(Cc2cc3ccccc3o2)C(=O)c2ccc(C)cc2)c2cc(OCCCO)ccc2N1C(=O)Cc1ccc(OC)cc1` (stereo not given in full), for which the z-score in test [1] is 1.72 (inactive); in test [3] it was 1.19 (inactive); in [4] it was 0.794 (inactive); in test [5], -0.528 (inactive); in [6], 0.211 (inactive); in test [7], -0.0745. In addition, the z-score was 0.391 (inactive) in test [8], 0.652 (inactive) in test [9] and 1.72 in test [10]. For the same compound, in test [2], the composite z-score was found to be 0.25.
Consider `CC(CO)N1C(=O)[C@@H]2[C@H]3C(=O)OCC=C[C@H]3OC23C=CCN(C(C)(C)C)C(=O)[C@@H]13` (stereo not given in full), for which the z-score in [1] is -0.771 (inactive); in [3], 0.16 (inactive); in [4], -0.0471 (inactive); in test [5], -0.0717 (inactive); in test [6], -0.23 (inactive); in test [7], -0.105. In addition, the z-score in test [8] was 0.566 (inactive); in [9], 0.401 (inactive); in [10], 1.43. In addition, the composite z-score in test [2] is -0.407.
As for `COc1cc(CO)cc(I)c1O[C@H]1C=C(C(=O)NCCO)C[C@@H](NCc2ccc(F)cc2)[C@@H]1O`, the z-score is 0.548 (inactive) in test [1]; 21.8 (active) in [3]; 5.43 (inactive) in [4]; 4.03 (inactive) in [5]; 1.36 (inactive) in test [6]; 0.325 in test [7]. Further, the figures for the z-score in test [8], in test [9] and in test [10] were -1.07 (inactive), -1.05 (inactive) and -0.994, respectively. In addition, the composite z-score in test [2] was -0.24.
As for `COc1ccc(NC(=O)O[C@H]2[C@H](OC(=O)Nc3ccccc3)[C@@H](OC(=O)Nc3ccccc3)[C@@H](OC)O[C@@H]2CO)cc1`, the z-score in test [1] is -0.302 (inactive); in test [3] it was 4.49 (inactive); in [4], 0.463 (inactive); in [5], 0.316 (inactive); in [6], 0.373 (inactive); in [7] it was 0.256. In addition, the z-score was -7.53 (inactive) in test [8], -0.713 (inactive) in test [9] and -2.43 in test [10]. The same compound showed a composite z-score in test [2] of 0.113.
